Experimental findings from PubChem BioAssay are described below.

Experiment [1] can be described thus: HepG2 liver cancer cell viability effects, profiling panel, resazurin fluorescence, 24 h, PK04 Diversity Set (AID 1172). The settings on record: higher = more signal.
Experiment [2] can be described thus: basal S. cerevisiae growth modulation, no modifier, primary screen, OD600, strain BY4716, 24 h, basal condition (AID 1173). The settings on record: OD600, 24 h, higher = more signal, called active from +8 up or from −8 down.
Experiment [3] can be described thus: MM1S myeloma cell viability, profiling panel, resazurin fluorescence, basal, 24 h, PK04 Diversity Set (AID 1174).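 Further: MM1S multiple myeloma cell line.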 Particulars: higher = more signal, called active from +8 up or from −8 down. (Resazurin is reduced to fluorescent resorufin, in cell work by metabolically active cells.)
The target of experiment [4] is Dihydroorotate dehydrogenase (quinone), mitochondrial (Plasmodium falciparum (isolate 3D7)) (UniProt Q08210). In words: PfDHODH enzyme inhibitors, primary screen, biochemical, C-terminal His tag, absorbance 600 nm (AID 1175).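 Further: recombinant parasite enzyme with a five histidine tag at its C terminus.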 The settings on record: DCIP absorbance 600 nm, higher = more signal, called active from +8 up or from −8 down.
Experiment [5] is described as follows: P. aeruginosa biofilm formation inhibitors, primary screen, strain PAO1, LB-PBS medium, absorbance 600 nm (AID 1176). Particulars: P. aeruginosa PAO1 growth/biofilm, A600, 12 h; higher = more signal.
The nature of experiment [6]: S. cerevisiae RM11-1a growth modifiers, primary screen, strain RM11-1a, OD600, basal, 24 h (AID 1177).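 Further: cultures grown under basal conditions with no added stressor.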 Particulars: OD600, 24 h, higher = more signal, called active from +8 up or from −8 down.
Experiment [7] is described as follows: E. coli acrAB mutant growth effects, primary screen, E. coli filamentation inducers, strain DRC39, OD650, 24 h (AID 1178).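 Further: growth measured as culture turbidity by optical density at 650 nm.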 Particulars: higher = more signal, called active from +8 up or from −8 down.
Experiment [8] can be described thus: E. coli acrAB mutant growth effects, primary screen, E. coli filamentation inducers, strain DRC39, OD650, 48 h (AID 1179).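 Further: screen aims at cell division blockers that make cells filament.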 Particulars: E. coli DRC39 delta-acrAB growth, higher = more signal, called active from +8 up or from −8 down.
Experiment [9] can be described thus: RPMI8226 myeloma cell viability, profiling panel, resazurin fluorescence, basal, 24 h, PK04 Diversity Set (AID 1180).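 Further: RPMI8826 multiple myeloma cell line at 5000 cells per well.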 The settings on record: higher = more signal.
The target in experiment [10] is E3 ubiquitin-protein ligase XIAP (Homo sapiens) (UniProt P98170). Description: XIAP binders, primary screen, biophysical, small-molecule microarray, fluorescence 635 nm (AID 1181).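 Further: score merges 667 nm emission and signal to noise over triplicate slides.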 The settings on record: small-molecule microarray binding, higher = more signal.
Experiment [11] has as its system XIP peptide (Xip251-270) binding. Description: small-molecule binders of XIP peptide, primary screen, biochemical, small-molecule microarray, fluorescence 635/667 nm, 0.1 µg/mL protein (AID 1182). Particulars: fluorescent protein binding, 635 nm, higher = more signal, called active from +8 up or from −8 down.
Another experiment has as its system XIP peptide (Xip251-270). In words: small-molecule binders of XIP peptide, primary screen, biochemical, small-molecule microarray, fluorescence 635/667 nm, 0.5 µg/mL protein (AID 1183). Particulars: small-molecule microarray binding, fluorescence 635 nm; higher = more signal.
A short description of experiment [12]: Plasmodium falciparum growth inhibition, primary screen, strain 3D7, DAPI fluorescence, 100 nL (AID 1184).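 Further: parasites grown inside human red blood cells in medium with human serum.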 Particulars: P. falciparum 3D7 growth, 3 d, higher = more signal.
Experiment [13] concerns the target Homeobox protein Hox-A13 (Mus musculus) (UniProt Q62424). Description: inhibitors of HoxA13-DNA binding, primary screen, biochemical, fluorescence polarization, labeled oligonucleotide (AID 1185). Particulars: 15 min, higher = more signal, called active from +8 up or from −8 down. In general terms: In fluorescence polarisation assays a small probe gives low polarisation when free and higher when bound to something large.

Experiment [14] can be described thus: inhibitors of hydroxyurea-induced Chk1 phosphorylation, primary screen, imaging, HeLa, phospho-Chk1 antibody, percent positive cells (AID 1186). The settings on record: hydroxyurea-induced phospho-Chk1 immunofluorescence imaging, higher = more signal.
Experiment [15] is described as follows: inhibitors of hydroxyurea-induced Chk1 phosphorylation, primary screen, imaging, HeLa, phospho-Chk1 nuclear intensity (AID 1187). The settings on record: hydroxyurea-induced phospho-Chk1 immunofluorescence imaging, higher = more signal.

Calls of active or inactive are those of the source. Unless noted, how the calls were made is not given here.

Homeobox protein Hox-A13 (Mus musculus), sequence (Q62424 whole entry, looked up): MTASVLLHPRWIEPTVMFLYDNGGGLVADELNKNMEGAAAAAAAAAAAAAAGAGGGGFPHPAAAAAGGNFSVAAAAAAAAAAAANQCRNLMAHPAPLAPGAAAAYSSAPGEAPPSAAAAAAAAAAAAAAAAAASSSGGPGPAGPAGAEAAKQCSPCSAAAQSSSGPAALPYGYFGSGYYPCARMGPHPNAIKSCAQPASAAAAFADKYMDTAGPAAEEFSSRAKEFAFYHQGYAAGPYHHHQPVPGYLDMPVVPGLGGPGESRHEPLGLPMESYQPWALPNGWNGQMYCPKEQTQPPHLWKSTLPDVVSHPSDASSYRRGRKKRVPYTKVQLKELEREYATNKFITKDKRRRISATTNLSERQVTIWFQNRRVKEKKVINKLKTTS
E3 ubiquitin-protein ligase XIAP (Homo sapiens), sequence (P98170 whole entry, looked up): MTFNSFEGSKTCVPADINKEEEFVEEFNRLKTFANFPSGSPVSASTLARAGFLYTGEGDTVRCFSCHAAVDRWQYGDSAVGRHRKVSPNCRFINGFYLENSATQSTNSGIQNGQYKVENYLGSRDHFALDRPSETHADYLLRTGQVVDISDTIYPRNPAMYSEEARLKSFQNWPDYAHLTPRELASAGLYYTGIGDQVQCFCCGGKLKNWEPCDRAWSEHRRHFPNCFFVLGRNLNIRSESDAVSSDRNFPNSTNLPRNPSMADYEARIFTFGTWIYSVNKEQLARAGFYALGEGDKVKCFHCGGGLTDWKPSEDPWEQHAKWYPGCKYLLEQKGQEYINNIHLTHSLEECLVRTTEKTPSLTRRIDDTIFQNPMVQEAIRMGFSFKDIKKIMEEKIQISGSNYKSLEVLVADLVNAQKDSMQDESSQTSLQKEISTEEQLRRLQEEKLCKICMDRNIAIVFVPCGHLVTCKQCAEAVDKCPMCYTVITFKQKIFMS
Dihydroorotate dehydrogenase (quinone), mitochondrial (Plasmodium falciparum (isolate 3D7)), sequence (Q08210 whole entry, looked up): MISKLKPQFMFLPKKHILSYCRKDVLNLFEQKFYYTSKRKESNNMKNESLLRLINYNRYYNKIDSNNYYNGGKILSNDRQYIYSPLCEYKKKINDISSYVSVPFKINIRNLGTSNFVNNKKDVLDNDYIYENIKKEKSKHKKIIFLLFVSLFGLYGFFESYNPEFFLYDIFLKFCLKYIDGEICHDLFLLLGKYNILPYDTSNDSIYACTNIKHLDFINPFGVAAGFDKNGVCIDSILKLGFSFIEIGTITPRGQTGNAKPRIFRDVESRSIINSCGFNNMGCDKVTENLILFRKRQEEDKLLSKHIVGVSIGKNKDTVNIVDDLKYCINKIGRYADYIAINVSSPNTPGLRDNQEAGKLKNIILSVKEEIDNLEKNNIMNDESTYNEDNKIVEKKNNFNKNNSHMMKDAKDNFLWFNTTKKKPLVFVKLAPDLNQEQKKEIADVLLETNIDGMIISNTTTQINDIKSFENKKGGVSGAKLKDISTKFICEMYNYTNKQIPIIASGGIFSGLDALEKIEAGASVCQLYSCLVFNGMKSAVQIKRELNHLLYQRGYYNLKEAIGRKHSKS

Take `COC(=O)[C@@H]1N=C(c2ccc(OCCCO)cc2)O[C@@H]1C`: the z-score in experiment [1] was 0.38; in experiment [2], 0.0443 (inactive); in experiment [3], -0.341 (inactive); in [5], -0.689 (inactive); in [6], 0.895 (inactive); in [7], 0.52 (inactive). Besides, the z-score in [8] is 1.13 (inactive); in experiment [9], 0.945; in experiment [12], 0.985; in experiment [13] it was -2.44 (inactive); in [14], -0.749 (inactive); in [15] it was -0.626 (inactive). Further, the composite z-score is -0.403 (inactive) in experiment [4], 0.105 in experiment [10], 0.0312 (inactive) in experiment [11] and 0.232 in the experiment on XIP peptide (Xip251-270).
Turning to `O=C1OCCC/C=C\[C@H]2OC34C=CCN(c5ccc6ccccc6c5)C(=O)[C@H]3N(CCO)C(=O)[C@@H]4C12` (some centres undefined), the z-score is -0.75 in [1]; 0.307 (inactive) in experiment [2]; -0.997 (inactive) in experiment [3]; -0.634 (inactive) in experiment [5]; 0.571 (inactive) in experiment [6]; -0.937 (inactive) in experiment [7]. Besides, the z-score in experiment [8] is -1.04 (inactive); in experiment [9], -0.15; in experiment [12] it was -1.05; in experiment [13], -5.35 (inactive); in [14] it was -0.234 (inactive); in experiment [15], -0.0994 (inactive). For the same compound, the composite z-score is 0.257 (inactive) in [4], 0.275 in experiment [10], 0.314 (inactive) in experiment [11] and -1.38 in the experiment on XIP peptide (Xip251-270).
`CC1=C2[C@@H](CCc3ccccc3)OB(O)C[C@@H]2[C@@H]2C(=O)N(C)C(=O)[C@@H]2C1`: the z-score is 0.157 in experiment [1]; -2.36 (inactive) in experiment [2]; -0.313 (inactive) in experiment [3]; 0.212 (inactive) in [5]; 0.154 (inactive) in experiment [6]; 0.672 (inactive) in [7]. The z-score was 0.561 (inactive) in experiment [8]; -0.265 in [9]; 0.278 in experiment [12]; -5.07 (inactive) in experiment [13]; 0.0183 (inactive) in experiment [14]; 0.0905 (inactive) in [15]. The composite z-score is -0.628 (inactive) in [4], -0.239 in experiment [10], 0.796 (inactive) in experiment [11] and 0.472 in the experiment with XIP peptide (Xip251-270).
As to `O=C1OCCC=C[C@H]2OC34C=CCN(Cn5nnc6ccccc65)C(=O)[C@H]3N(CCCO)C(=O)[C@@H]4C12` (some centres undefined), the z-score was -0.614 in experiment [1]; -0.63 (inactive) in experiment [2]; 0.157 (inactive) in experiment [3]; -0.441 (inactive) in experiment [5]; 0.227 (inactive) in experiment [6]; -1.13 (inactive) in experiment [7]. Besides, the z-score in experiment [8] was -0.951 (inactive); in experiment [9], -0.997; in [12] it was -1.82; in experiment [13], -3.33 (inactive); in experiment [14] it was -0.628 (inactive); in experiment [15] it was -0.609 (inactive). Further, the composite z-score was -0.535 (inactive) in experiment [4], -0.0351 in [10], 2.05 (inactive) in experiment [11] and -0.308 in the experiment with XIP peptide (Xip251-270).
With `Cc1ccc(S[C@]2(C(=O)NCCN3CCOCC3)CC(=O)N(Cc3ccccc3Cl)[C@@H]2c2ccc(CO)cc2I)cc1`, the z-score in experiment [1] was 0.466; in experiment [2], -3.6 (inactive); in experiment [3], -2.72 (inactive); in experiment [5] it was 0.379 (inactive); in experiment [6], -1.66 (inactive); in experiment [7] it was 0.392 (inactive). For the same compound, the z-score in experiment [8] is 0.475 (inactive); in experiment [9] it was -1.7; in [12] it was -0.244; in experiment [13] it was -2.18 (inactive); in experiment [14], 0.0327 (inactive); in experiment [15] it was 0.421 (inactive). In addition, the composite z-score in [4] is -0.576 (inactive); in experiment [10] it was -0.259; in experiment [11] it was 0.676 (inactive); in the experiment on XIP peptide (Xip251-270), 0.433.
In the case of `COC(=O)C1=CC(CCCO)=CC(c2cccs2)N(Cc2cccc(OC(F)(F)F)c2)C=C1C(=O)OC` (centres undefined), the z-score is -0.872 in experiment [1]; -0.487 (inactive) in [2]; -1.46 (inactive) in [3]; 0.82 (inactive) in experiment [5]; 0.0036 (inactive) in [6]; 0.581 (inactive) in experiment [7]. Further, the z-score is 0.153 (inactive) in [8]; -1.16 in experiment [9]; -1.78 in [12]; -7.24 (inactive) in experiment [13]; 0.128 (inactive) in experiment [14]; 0.39 (inactive) in experiment [15]. For the same compound, the composite z-score in experiment [4] was -3.05 (inactive); in experiment [10], -0.0756; in experiment [11], 0.348 (inactive); with XIP peptide (Xip251-270) it was 0.706.
With `CCCC=C(CCC)[C@@H](NS(=O)(=O)CC12CCC(CC1=O)C2(C)C)c1ccc(C(=O)OC)cc1` (some centres undefined), the z-score in experiment [1] was 0.602; in experiment [2] it was 0.484 (inactive); in experiment [3] it was 0.16 (inactive); in experiment [5], 0.756 (inactive); in experiment [6], -0.721 (inactive); in [7] it was 0.0384 (inactive). The z-score is -0.572 (inactive) in [8]; -0.123 in [9]; -0.384 in experiment [12]; -2.11 (inactive) in experiment [13]; -0.225 (inactive) in [14]; -0.276 (inactive) in [15]. The composite z-score in experiment [4] is -0.929 (inactive); in experiment [10], -0.102; in [11] it was -0.341 (inactive); in the experiment on XIP peptide (Xip251-270), 0.316.
On to `CCOC(=O)C[C@H]1[C@H](OC(=O)c2ccc(-c3ccccc3)cc2)[C@@H](NC(=O)CC(C)C)c2cc(OCCCO)ccc2N1C(=O)c1ccc2ccccc2n1`, for which the z-score in experiment [1] was 1; in experiment [2], -0.677 (inactive); in experiment [3] it was 0.722 (inactive); in experiment [5], -0.382 (inactive); in [6], -0.248 (inactive); in experiment [7] it was 0.102 (inactive). The z-score in experiment [8] is 0.327 (inactive); in experiment [9], 0.517; in [12], -0.459; in experiment [13], -2.19 (inactive); in [14], 0.319 (inactive); in experiment [15], 0.571 (inactive). In addition, the composite z-score in experiment [4] was -1.31 (inactive); in experiment [10], -0.134; in [11], -0.349 (inactive); in the experiment on XIP peptide (Xip251-270), 0.381.
`[N-]=[N+]=Nc1ccccc1C[C@]1(C(=O)O)COC(c2ccc(OCCCO)cc2)=N1`: the z-score in [1] is -0.365; in experiment [2] it was -0.231 (inactive); in [3] it was 0.037 (inactive); in experiment [5], 0.0254 (inactive); in experiment [6], 0.212 (inactive); in experiment [7] it was 0.438 (inactive). Further, the z-score was -0.8 (inactive) in experiment [8]; 0.404 in experiment [9]; -1.54 in experiment [12]; -4.69 (inactive) in [13]; 0.0118 (inactive) in [14]; 0.0756 (inactive) in experiment [15]. The composite z-score in [4] is 1.04 (inactive); in experiment [10], 0.245; in experiment [11], 1.09 (inactive); in the experiment on XIP peptide (Xip251-270) it was 0.907.
